The source of these data is PubChem BioAssay (NCI).

About 83,000 compounds went through this panel and 20% of them were active in at least one assay; those are over-represented in the sample as a whole.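 Single-concentration screen, 48 h exposure, 96-well plates. Endpoint: percent growth. Below 10 = active.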 Unmarked numbers belong to inactive results. Calls of active or inactive are those of the source.

The experiment deals with SR leukemia. Briefly: NCI-60 one-dose screen, 48 h (100 = growth as untreated, 0 = no growth, -100 = all killed). To be noted: 10 µM unless noted. How it is done:
Growth inhibition of the SR human tumor cell line is measured as a screen for anti-cancer activity. Cells are grown in 96 well plates and exposed to the test compound for 48 hours. Compounds are tested at a single concentration, which is 10^-5 M for most compounds. The reported endpoint is percent growth (GI% or GIPRCNT), where numbers from 0 - 100% represent growth inhibition, and numbers from -100% - 0 represent cell death. For example, a value of 40 represents 60% growth inhibition. A value of 0 means no net growth occurred over the course of the experiment. A value of -40 indicates 40% of cells at the beginning of the experiment died by the end of the experiment. A value of -100 means all cells are dead at the end of the experiment.
NCI-60 Human Tumor Cell Lines Screen was performed using the standard one-dose NCI protocol, which is described in more detail at https://dtp.cancer.gov/discovery_development/nci-60/default.htm.
Compounds with GIPRCNT values below 10 were considered active. Activity score was based on GIPRCNT using the following formula: […]
Score is 0 for GIPRCNT values of 100 or above, 50 for GIPRCNT values of 0, and 100 for GIPRCNT values of -100.
`CC(C)N(CCOC(=O)Nc1ccccc1Cl)C(C)C`: the growth is 89.7%.

As for `N#Cc1cnn2c(-c3ccc(Cl)cc3)nc(NC3CC3)nc12`, the growth is 86.1%.

As for `COc1cccc(-c2cnco2)c1OCc1c(C)c(COc2c(OC)cccc2-c2cnco2)c(C)c(COc2c(OC)cccc2-c2cnco2)c1C`, the growth is 64.2%.

On to `Nc1c(-c2nc3ccc(Br)cc3c(=O)[nH]2)nnn1-c1ccccc1`, for which the growth is 57.7%.

As for `COc1ccc(/C(C)=C(\c2ccc(Cl)cc2)c2ccc(OCCN3CCCC3)cc2)cc1F`, the growth was -22.6% (active).

For the compound `CCCCN(CCCC)CCCn1c(=O)c2sc3ncccc3c2n2nnc(-c3ccccc3)c12`, the growth was 99.2%.

On to `N#Cc1c(N)n2c(nc1=Nc1ccc([N+](=O)[O-])cc1)sc1cc(Cl)ccc12`, for which the growth was 34.7%.

With `CCc1cc(Cc2cc(CC)cc(C(C)(C)C)c2O)c(O)c(C(C)(C)C)c1`, the growth was -13.6% (active).

For `Cc1c(C(N)=O)sc2nc(C)n(/N=c3\scc(-c4ccccc4)n3Cc3ccccc3)c(=O)c12`, the growth was 12.8%.

Consider `O=C(NCc1cn(Cc2cccc(Oc3ccccc3)c2)nn1)c1cccnc1NCc1ccc(Cl)cc1`, for which the growth was 19.3%.

`OC(COc1cccc2ccccc12)CN1CCN(c2ccccc2)CC1` (stereo not given): the growth was 130%.

As to `COc1cc2c(cc1OC)-c1ccc3cc4c(cc3c1N(CCCn1ccnc1)C2)OCO4`, the growth was 7.86% (active).

In the case of `CO[C@H]1/C=C/O[C@@]2(C)Oc3c(C)c(O)c4c(c3C2=O)C(=O)C(/C=N/N(c2ccccc2)c2ccccc2)=C(NC(=O)/C(C)=C\C=C\[C@H](C)[C@H](O)[C@@H](C)[C@@H](O)[C@@H](C)[C@H](OC(C)=O)[C@@H]1C)C4=O`, the growth is -13% (active).

Consider `Cn1cc(-c2ccc3ncc(-c4ccc(CC(=O)Nc5cc(C(C)(C)C)nn5C)cc4)cc3c2)cn1`, for which the growth is 11.6% [30 µM].

In the case of `Fc1ccc(Nc2nc(Nc3ccc(-c4nc5ccccc5[nH]4)cc3)c3cn[nH]c3n2)cc1`, the growth is -21.1% (active).

Consider `COc1ccc(C2CC(c3cnccn3)=NN2)cc1OC` (stereo not given), for which the growth is 79.3%.

For the compound `c1ccc2[nH]c(SSc3nc4ncncc4[nH]3)nc2c1`, the growth is 32.8%.

For `NC(=S)N/N=C/C(=O)O`, the growth was 62.9%.

In the case of `Cc1ccc(NC(=O)C(Cl)Cl)cc1`, the growth is 97.2%.

For `Cc1c(Cl)cccc1NS(=O)(=O)c1ccccc1`, the growth is 113%.

Take `Cc1ccc(S(=O)(=O)NN/C(N)=N\S(=O)(=O)c2cc(C)c(Cl)cc2SCc2ccccc2)cc1`: the growth is 70.4%.

Turning to `COc1cc(-c2cccc([N+](=O)[O-])c2)c(-c2nc(-c3ccccc3)c(-c3ccccc3)n2C2CC2)cc1OC`, the growth was 57.2%.

Take `COc1c(C)cnc(CSc2nc(-c3ccc(C)cc3)cn2-c2ccc(Cl)cc2)c1C`: the growth is 74.8%.

As for `COC(=O)[C@]12CC[C@@H](C)[C@H](C)[C@@H]1C1=CC[C@@H]3[C@@]4(C)C(C=O)=C[C@@](C)(CO)C4=CC[C@@]3(C)[C@]1(C)CC2`, the growth is 15.5%.

Regarding `O=C(/C=C/C12c3ccccc3C(c3ccccc31)C1C(=O)NC(=O)C12)c1ccc(Cl)cc1` (stereo not given), the growth is 13.3%.

With `COc1ccc(-n2nnc(C(=O)NCCc3c[nH]c4ccc(F)cc34)c2C)cc1`, the growth is 82.1%.

Consider `COC1=CC(c2ccc[nH]2)=N/C1=C\c1[nH]c(C)c(C(=O)OCCn2cc(CCC[C@@H]3Cc4cc(O)ccc4C4CC[C@]5(C)[C@@H](O)CC[C@H]5C43)nn2)c1C` (stereo not given in full), for which the growth was 23.8%.

`Cc1ccccc1NC(=O)CN(C)C`: the growth was 104%.

As for `COC(=O)CCCNC(=O)C(=O)c1c(O)c(O)c(C(C)C)c2cc(C)c(-c3c(C)cc4c(C(C)C)c(O)c(O)c(C(=O)C(=O)NCCCC(=O)OC)c4c3O)c(O)c12`, the growth was -1.66% (active).

As for `Nc1c(C(=O)c2ccc(Cl)s2)sc2nc3c(cc12)CCCC3`, the growth is 97.3%.

As for `CCC(O)(C(c1ccccc1)c1ccccn1)C(c1ccccc1)c1ccccn1` (stereo not given), the growth is 83.8%.

Turning to `Cl.[Pt].[c-]1ccccc1-c1ccccn1.c1ccc(P(c2ccccc2)C([PH+](c2ccccc2)c2ccccc2)[PH+](c2ccccc2)c2ccccc2)cc1`, the growth is 20.4%.

`COc1ccc(Cn2cnc3cc(C(=O)Nc4cccc5ccccc45)ccc32)c(OC)c1`: the growth was -17% [30 µM] (active).

On to `COc1ccc(N(C)c2nc(Cl)nc3cnn(C)c23)cc1`, for which the growth is 13.2%.

For `CCCCN1CCN(c2ccc3nc(-c4ccc5nc(-c6cc(OC)c(OC)c(OC)c6)[nH]c5c4)[nH]c3c2)CC1`, the growth was 10.7%.

For `CC(C)c1ccc(NC(=O)Cc2ccc(Nc3ncnc4cc(-c5cnn(CCN(C)C)c5)ccc34)cc2)cc1`, the growth is -49.1% [30 µM] (active).

With `NS(=O)(=O)Oc1ccc(NC(=O)C23CC4CC(CC(C4)C2)C3)cc1Cl`, the growth is 99%.

As to `N#C/C(=C\c1ccc2c(c1)OCO2)n1nnc2ccccc21`, the growth was 28%.

Take `Cc1ccc(/C(=N\N=C(N)N)c2ccccc2)cc1`: the growth is 10.8%.

With `NC(=Nc1ccc(N)cc1)C(N)=Nc1ccc(N)cc1`, the growth was 134%.
